NALP3 yeast inh: blocks the NALP3 inflammasome reconstituted in yeast; Yeast reconstituted NLRP3/ASC/caspase-1, beta-gal luminescence, 24 h; inhibition, % at 10 µM; 330,000 tested, 0.39% active; AID 2825;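 active = inhibition of 50% or more; inactive = inhibition below 50%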;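 note: plate controls were induced DMSO wells for no effect and uninduced yeast grown without galactose for full effect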
PfHsp90 yeast 2: growth inhibition of yeast expressing Plasmodium Hsp90 | S. cerevisiae expressing PfHsp90, BacTiter-Glo ATP, 48 h; yeast lacking PDR1 and PDR3 efflux regulators | inhibition, % at 9.4 µM | 310,000 tested, 0.32% active | AID 504621;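 active = every replicate shows inhibition above about 80%, whatever the replicate mean, limit read from the data; inconclusive = mean inhibition reaches the set limit but some replicate falls short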;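 note: 0% = DMSO neutral controls and 100% = 20 µM radicicol positive controls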
tim10-1 inh: tim10-1 yeast growth inhibition; S. cerevisiae tim10-1 ts strain growth, BacTiter-Glo, 24 h; 330,000 tested, 2.2% active; AID 463190; inhibition, % at 20 µM;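 active = inhibition of at least 40%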;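 note: mutant grown at 25 °C; 0% = DMSO wells with yeast and 100% = wells holding no yeast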
tim23-1 inh: inhibits growth of tim23-1 mutant yeast; S. cerevisiae tim23-1 growth, BacTiter-Glo luminescence, 24 h; inhibition, % at 20 µM; 330,000 tested, 1.3% active; AID 463212;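 active = growth inhibition of the mutant yeast at or above 50%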;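 note: temperature-sensitive mutant grown at 25 °C; plate controls were DMSO-treated mutant yeast for no effect and medium wells lacking yeast for full effect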
TIM10 inh: TIM10 yeast growth inhibition; S. cerevisiae TIM10 strain growth, BacTiter-Glo luminescence, 24 h; inhibition, % at 10 µM; 330,000 tested, 1.4% active; AID 463195;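 active = inhibition of 40% or more at the single tested concentration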;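 note: wild-type TIM10 isogenic control strain grown at permissive 25 °C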
SKKanGAS inh: inhibitors of SKKanGAS S. pyogenes growth in kanamycin (SK-promoter or general growth effect); inhibition, % at 7.5 µM; BacTiter-Glo, 6 h; 300,000 tested, 1.3% active;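 active = mean replicate score, as percent of positive control median, at least 50; inconclusive = mean below 50 but one replicate at or above 50; inactive = mean and every replicate below 50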;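 note: strain carries kanamycin resistance gene driven by streptokinase promoter and grows in 40 µg/ml kanamycin; loss of luminescence reflects streptokinase promoter inhibition or plain growth inhibition; 0% = median of DMSO wells and 100% = positive control at its reference dose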
tim10-1 conf: confirmation of tim10-1 mutant yeast growth inhibitors; S. cerevisiae tim10-1 ts strain growth, BacTiter-Glo, 24 h; inhibition, % at 20 µM; 7,400 tested, 56% active; shares compounds with tim10-1 inh;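 active = inhibition of yeast growth at or above a set limit in either of two repeat tests at 20 µM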;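 note: tim10-1 mutant grown at permissive 25 °C to find synthetic lethal compounds; 0% = DMSO yeast wells and 100% = medium wells without yeast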
* marks the source's active call; other numbers are inactive results; ? = inconclusive; · = no result given. Shown are actives, neighbours in structure and some others; about 4.6% of the full set was active somewhere.

SMILES	NALP3 yeast inh	PfHsp90 yeast 2	tim10-1 inh	tim23-1 inh	TIM10 inh	SKKanGAS inh	tim10-1 conf
COC(=O)C1(Cc2cc(-c3cccc(Br)c3)no2)CCN(C(=O)OC(C)(C)C)CC1	12.7	-69.8	41.0*	31.7	31.2	17.5	25.5
CCOc1cc(/C=N\Nc2nc(Nc3ccccc3)nc(N3CCOCC3)n2)ccc1OC(=O)c1ccco1	4.5	-66.2	42.3*	19.7	27.5	25.6	26.9
Fc1ccc2cc(-c3ccccc3)ncc2c1	28.4	-0.6	13.7	40.2	17.1	·	·
CCC1CCCCN1S(=O)(=O)c1ccc(NC(=O)c2nc(S(C)(=O)=O)ncc2Cl)cc1 (configuration not stated)	-2.5	3.4	53.7*	38.3	23.8	50.6*	8.9
c1ccc(-c2cc(-c3nnco3)c3ccccc3n2)nc1	8.7	·	40.2*	1.3	-11.3	5.6	24.6
Nc1ncc(Br)cc1S(=O)(=O)NC1CCCCC1	0.3	-15.0	12.6	25.9	7.7	-0.7	·
CCSc1nnc(NC(=O)c2cccc(OCc3c(C)noc3C)c2)s1	6.6	·	40.0	6.0	11.1	8.6	11.2
COc1ccc(CCNS(=O)(=O)c2ccc(OC)cc2)cc1	17.9	·	43.9*	41.1	3.6	-6.7	31.6
COc1ccc(S(=O)(=O)Cc2ccc(C(=O)N3CCN(c4cc(C)ccc4C)CC3)o2)cc1	8.4	-4.0	45.3*	28.9	12.5	7.2	-4.8
COc1ccc(N(C(=O)c2ccco2)S(=O)(=O)c2cccc([N+](=O)[O-])c2)cc1	-7.0	0.4	18.8	3.5	-2.8	-8.5	·
COc1ccc(/C=C2/N=C(c3cccs3)OC2=O)cc1OC(C)C	17.5	8.6	42.3*	38.8	32.6	-7.9	30.2*
O=C(CCN1CCCCCC1)c1ccccc1	19.8	-3.0	17.9	10.3	-1.7	·	·
Cc1ccc(S(=O)(=O)N(C)CC(=O)N2CCN(Cc3ccccc3)CC2)cc1	16.4	-4.2	46.6*	18.3	29.4	-12.4	23.4
O=C1NC(=O)/C(=C\c2ccccc2Oc2ccc(F)c(F)c2)S1	-83.0	·	44.9*	28.4	19.2	36.6	32.4*
Cc1ccccc1NC1=CC(=O)CC(C)(C)C1	9.0	-21.6	13.7	-9.2	-4.9	-2.0	·
CC1CN(C(=O)c2ccc(Br)c(S(=O)(=O)N3CCOCC3)c2)CC(C)O1 (configuration not stated)	7.5	7.2	-2.6	3.4	10.3	·	·
Cc1cc(Nc2nc(Cl)c(Cl)cc2Cl)n(-c2ccccc2)n1	15.9	-12.8	45.1*	45.1	28.9	-5.4	34.3*
COc1ccccc1N1CCN(C(=O)c2ccc(N3CCCC3=O)cc2)CC1	12.3	-21.0	4.8	12.9	14.5	-1.3	·
COc1ccc(NC(=O)COC(=O)CO/N=C(\C)c2ccc3c(c2)OCO3)cc1S(N)(=O)=O	2.7	9.8	5.6	12.3	10.3	·	·
CCOC(=O)COn1c(=O)c(-c2cc3ccccc3o2)[n+]([O-])c2ccccc21	20.8	·	43.8*	29.3	7.3	15.7	11.8
CCCNC(=O)CSc1nnc(-c2ccccc2Br)n1-c1cccc(C(F)(F)F)c1	6.5	8.7	36.3	20.9	14.1	·	·
CN(CC1COc2ccccc2O1)C(=O)c1cccc(S(=O)(=O)N2CCCC2)c1 (configuration not stated)	13.5	13.7	4.1	4.6	-3.4	·	·
COc1ccc(C2/C=C\CN(C(=O)Nc3ccccc3)CC(=O)N2Cc2ccc(F)cc2)cc1 (configuration not stated)	17.4	·	17.5	-12.1	-0.6	1.6	·
O=S(=O)(c1ccc2nc(-c3ccccc3)[nH]c2c1)N1CCN(c2cccc(Cl)c2)CC1	29.2	-0.1	14.6	14.8	22.9	4.3	·
c1ccc(Sc2nc(N3CCCCC3)nc(N3CCCCC3)n2)nc1	30.5	·	41.2*	21.1	23.0	-1.7	20.9
SMILES	NALP3 yeast inh	PfHsp90 yeast 2	tim10-1 inh	tim23-1 inh	TIM10 inh	SKKanGAS inh	tim10-1 conf
Cc1ccccc1Cn1c(O)c(N=NC(=S)Nc2ccccc2F)c2ccccc21	22.6	-14.5	26.8	9.5	16.0	?	·
Cc1ccc(-c2[nH]ncc2C(=O)c2ccc(Br)cc2)c(O)c1	14.0	-4.4	42.2*	42.6	6.5	-5.5	23.2
CCOc1ccccc1NC(=S)Nn1cnnc1	13.1	0.8	-1.9	7.5	4.6	-3.5	·
CC(C(=O)NCC1CCCCC1)N1CCN(S(=O)(=O)/C=C/c2ccccc2)CC1 (configuration not stated)	-15.2	-3.6	41.2*	17.0	19.6	4.2	12.6
COc1ccc(NC(=S)N2CCC(c3ccccc3)C2)cc1 (configuration not stated)	3.5	8.0	36.0	28.4	7.6	1.5	·
CC1CCCC(N2C(=O)NC(NC(=O)c3ccco3)(C(F)(F)F)C2=O)C1C (configuration not stated)	-3.3	-7.4	46.6*	20.6	7.3	0.5	25.7
COc1ccc(-c2onc(C)c2-c2cnn(-c3ccccc3)c2)c(O)c1C	8.1	-16.7	19.3	37.9	24.2	-5.0	·
COc1cc(/C=C2\C(=N)N3N=C(S(=O)(=O)CC(C)C)SC3=NC2=O)ccc1OC(=O)c1ccco1	0.6	·	41.4*	18.7	13.6	34.1	4.7
O=C(CCNc1cc(Cl)cc(Cl)c1)c1cccs1	11.9	-37.6	46.2*	41.9	35.0	-5.7	19.0
C[C@H](O)CC1=C[C@H](O)[C@@H](C)OC1=O	7.0	-17.7	-15.1	-7.5	2.2	-0.3	·
N/C(=N\OC(=O)c1ccccc1Cl)c1cccc([N+](=O)[O-])c1	34.0	6.1	50.1*	23.3	27.7	-6.3	65.8*
COc1ccc(C(=O)O/N=C(\N)c2ccc(Br)cc2)cc1	34.6	0.5	43.2*	31.1	39.0	0.8	53.1*
N#Cc1c(N2CCCC(O)C2)nc(N)c2c(N)nc3c(c12)CC(=O)N3C12CC3CC(CC(C3)C1)C2 (configuration not stated)	8.6	-14.1	49.6*	33.9	36.2	40.9	33.1*
S=C(Nc1cccnc1)NC1CCCCCCC1	8.3	38.4	49.7*	33.2	31.7	0.8	44.6*
Cc1ccc(C)c(S(=O)(=O)N2CCC(c3nc4c(nnn4Cc4ccc5c(c4)OCCO5)c(=O)[nH]3)CC2)c1	10.7	-14.9	-3.9	5.0	7.3	33.9	·
O=C(NNC(=S)NC(=O)c1ccccc1[N+](=O)[O-])c1ccccc1[N+](=O)[O-]	16.0	6.0	4.7	1.1	15.5	-2.0	·
CC1(C)Cc2ccccc2-c2n[nH]c(=S)n21	16.5	-9.2	56.1*	25.5	25.5	-3.4	1.3
Cc1ccc(/C=N/c2sc(Cc3ccccc3)c(C)c2C(N)=O)o1	11.2	6.1	47.8*	48.9	33.0	2.3	45.7*
CCOc1ccc(C2CC(=O)N(Nc3ccc([N+](=O)[O-])cc3[N+](=O)[O-])C2=O)cc1 (configuration not stated)	18.4	-6.4	18.2	-9.9	7.8	6.6	·

Bioassay records as filed in PubChem BioAssay.
